Of roughly 7,900 targets only a part is listed; those with a hit were picked by preference. About 0.6% of all pairs of compound and target were hits.
Columns and labels:
Test in all cases: log2 fold change, soluble protein after heating vs DMSO (PISA); higher = thermal stabilisation; K562 cells, 10 uM, 30 min; active = over 0.2 and 3.5 SD of the protein, either way, in both replicates (recomputed)
[1] = compound: COC1=CC=C(C=C1)CN2C=CC3=C2C=C(C=C3)C(=O)NO
Method in brief: (§1)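 K562 cells at 2×10^6 cells/mL were treated for 30 min with 10 μM compound, and aliquots were heated for 3 min over 48°C-58°C before pooling. Extraction used PBS with 0.5% NP-40 at 4°C, and soluble protein was the supernatant after 21,000xg for 90 min, measured by TMTpro 16plex LC-MS/MS with channel sums equalised. Thermal stability values, relative to control samples and from duplicates, are log2 fold changes.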

filanesib = compound: CON(C)C(=O)N1N=C(c2cc(F)ccc2F)S[C@@]1(CCCN)c1ccccc1 [filanesib]
Method in brief: as §1

zotarolimus = compound: CO[C@H]1C[C@@H]2CC[C@@H](C)[C@@](O)(O2)C(=O)C(=O)N2CCCC[C@H]2C(=O)O[C@H]([C@H](C)C[C@@H]2CC[C@H](n3cnnn3)[C@H](OC)C2)CC(=O)[C@H](C)/C=C(\C)[C@@H](O)[C@@H](OC)C(=O)[C@H](C)C[C@H](C)/C=C/C=C/C=C/1C [zotarolimus]
Method in brief: as §1

idasanutlin = compound: COc1cc(C(=O)O)ccc1NC(=O)[C@@H]1N[C@@H](CC(C)(C)C)[C@](C#N)(c2ccc(Cl)cc2F)[C@H]1c1cccc(Cl)c1F [idasanutlin]
Method in brief: as §1

alisertib = compound: COc1cc(Nc2ncc3c(n2)-c2ccc(Cl)cc2C(c2c(F)cccc2OC)=NC3)ccc1C(=O)O [alisertib]
Method in brief: as §1

[2] = compound: COc1cc2nc(-c3cc(F)ccc3O)nc(N[C@@H]3CNC[C@H]3C(C)(C)O)c2cc1OC
Method in brief: as §1

gefitinib = compound: COc1cc2ncnc(Nc3ccc(F)c(Cl)c3)c2cc1OCCCN1CCOCC1 [gefitinib]
Method in brief: as §1

[3] = compound: COc1cccc2cc(-c3nc([C@H]4CC[C@H](C(=O)O)CC4)n4ncnc(N)c34)[nH]c12
Method in brief: as §1

lapatinib = compound: CS(=O)(=O)CCNCc1ccc(-c2ccc3ncnc(Nc4ccc(OCc5cccc(F)c5)c(Cl)c4)c3c2)o1 [lapatinib]
Method in brief: as §1

pictilisib = compound: CS(=O)(=O)N1CCN(Cc2cc3nc(-c4cccc5[nH]ncc45)nc(N4CCOCC4)c3s2)CC1 [pictilisib]
Method in brief: as §1

[4] = compound: CS(=O)(=O)c1ccc(-c2cnc(N)c(C(=O)Nc3ccccc3)n2)cc1
Method in brief: as §1

crizotinib = compound: C[C@@H](Oc1cc(-c2cnn(C3CCNCC3)c2)cnc1N)c1c(Cl)ccc(F)c1Cl [crizotinib]
Method in brief: as §1

[5] = compound: C[C@@H]1COCCN1C2=NC(=NC(=C2)C3(CC3)S(=O)(=O)C)C4=C5C=CNC5=CC=C4
Method in brief: as §1

[6] = compound: C[C@H](C1=CC=C(C=C1)C(=O)NC2=C3C=CNC3=NC=C2)N
Method in brief: as §1

duvelisib = compound: C[C@H](Nc1ncnc2nc[nH]c12)c1cc2cccc(Cl)c2c(=O)n1-c1ccccc1 [duvelisib]
Method in brief: as §1

gandotinib = compound: Cc1cc(Nc2cc(CN3CCOCC3)c3nc(C)c(Cc4ccc(Cl)cc4F)n3n2)n[nH]1 [gandotinib]
Method in brief: as §1

tozasertib = compound: Cc1cc(Nc2cc(N3CCN(C)CC3)nc(Sc3ccc(NC(=O)C4CC4)cc3)n2)n[nH]1 [tozasertib]
Method in brief: as §1

[7] = compound: Cc1cc(SCc2sc(-c3ccc(C(F)(F)F)cc3)nc2C)ccc1OCC(=O)O
Method in brief: as §1

doramapimod = compound: Cc1ccc(-n2nc(C(C)(C)C)cc2NC(=O)Nc2ccc(OCCN3CCOCC3)c3ccccc23)cc1 [doramapimod]
Method in brief: as §1

ispinesib = compound: Cc1ccc(C(=O)N(CCCN)[C@@H](c2nc3cc(Cl)ccc3c(=O)n2Cc2ccccc2)C(C)C)cc1 [ispinesib]
Method in brief: as §1

Measured: log2 fold change

LEMD3 (UniProt Q9Y2U8)
inactive: [1] 0.036 | filanesib 0 | zotarolimus 0.107 | idasanutlin -0.023 | alisertib 0.073 | [2] -0.001 | gefitinib -0.013 | [3] 0.069 | lapatinib 0.044 | pictilisib 0.047 | [4] 0.072 | crizotinib -0.12 | [5] -0.084 | [6] -0.016 | duvelisib -0.003 | gandotinib 0.006 | tozasertib -0.015 | [7] 0.114 | doramapimod -0.002 | ispinesib -0.095

MAP2K1 (UniProt Q02750)
inactive: [1] 0.022 | filanesib -0.05 | zotarolimus -0.007 | idasanutlin -0.047 | alisertib -0.048 | [2] 0.02 | gefitinib -0.011 | [3] 0.029 | lapatinib -0.045 | pictilisib 0.04 | [4] 0.055 | crizotinib -0.019 | [5] 0.088 | [6] -0.092 | duvelisib 0.059 | gandotinib 0.005 | tozasertib -0.009 | [7] -0.038 | doramapimod -0.05 | ispinesib -0.009

MED25 isoform 3 (UniProt Q71SY5)
Chain of UniProt Q71SY5 (Q71SY5 whole entry, looked up): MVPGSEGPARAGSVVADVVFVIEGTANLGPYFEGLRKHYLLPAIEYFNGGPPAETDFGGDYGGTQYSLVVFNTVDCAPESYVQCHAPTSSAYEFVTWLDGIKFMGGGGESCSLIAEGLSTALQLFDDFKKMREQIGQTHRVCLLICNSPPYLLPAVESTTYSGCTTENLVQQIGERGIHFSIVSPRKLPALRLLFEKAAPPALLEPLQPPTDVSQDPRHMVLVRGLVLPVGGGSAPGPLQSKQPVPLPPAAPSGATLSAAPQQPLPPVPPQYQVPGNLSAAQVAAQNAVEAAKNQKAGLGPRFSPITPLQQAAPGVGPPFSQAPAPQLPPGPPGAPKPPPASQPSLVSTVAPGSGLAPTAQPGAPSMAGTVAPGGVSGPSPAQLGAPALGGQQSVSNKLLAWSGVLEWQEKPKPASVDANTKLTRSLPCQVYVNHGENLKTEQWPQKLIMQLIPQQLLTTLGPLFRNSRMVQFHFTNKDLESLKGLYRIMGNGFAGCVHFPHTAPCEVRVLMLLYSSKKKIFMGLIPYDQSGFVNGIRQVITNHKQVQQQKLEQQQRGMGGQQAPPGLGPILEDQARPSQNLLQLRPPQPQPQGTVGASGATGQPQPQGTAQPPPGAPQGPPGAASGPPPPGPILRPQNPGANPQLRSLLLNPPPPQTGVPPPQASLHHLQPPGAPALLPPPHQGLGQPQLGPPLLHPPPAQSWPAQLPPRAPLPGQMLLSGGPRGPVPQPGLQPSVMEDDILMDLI
inactive: [1] -0.015 | filanesib -0.018 | zotarolimus 0.136 | idasanutlin 0.004 | alisertib 0.048 | [2] -0.01 | gefitinib 0.093 | [3] -0.285 | lapatinib -0.03 | pictilisib 0.103 | [4] 0.061 | crizotinib 0.021 | [6] 0 | duvelisib 0.061 | gandotinib 0.19 | tozasertib 0.136 | [7] 0.162 | doramapimod 0.085 | ispinesib -0.018

LRPPRC (UniProt P42704)
inactive: [1] 0.303 | filanesib -0.788 | zotarolimus -0.02 | idasanutlin 0 | alisertib 0.207 | [2] -0.638 | gefitinib -0.189 | [3] 0.119 | lapatinib -0.091 | pictilisib -0.119 | [4] 0.025 | crizotinib -0.822 | [5] 0.154 | [6] 0.065 | duvelisib 0.059 | gandotinib -0.175 | tozasertib 0.213 | [7] 0.481 | doramapimod -0.172 | ispinesib -0.416

KCNK5 (UniProt O95279)
inactive: [1] 0.059 | filanesib -0.117 | zotarolimus -0.044 | alisertib -0.408 | [2] -0.541 | [3] 0.193 | lapatinib -0.227 | pictilisib -0.007 | [4] 0.087 | crizotinib -0.164 | [5] 0.339 | [6] -0.013 | duvelisib 0.213 | gandotinib -0.03 | [7] 0.242 | doramapimod -0.165

IGFBP3 isoform 2 (UniProt P17936)
Chain of UniProt P17936 (P17936 whole entry, looked up): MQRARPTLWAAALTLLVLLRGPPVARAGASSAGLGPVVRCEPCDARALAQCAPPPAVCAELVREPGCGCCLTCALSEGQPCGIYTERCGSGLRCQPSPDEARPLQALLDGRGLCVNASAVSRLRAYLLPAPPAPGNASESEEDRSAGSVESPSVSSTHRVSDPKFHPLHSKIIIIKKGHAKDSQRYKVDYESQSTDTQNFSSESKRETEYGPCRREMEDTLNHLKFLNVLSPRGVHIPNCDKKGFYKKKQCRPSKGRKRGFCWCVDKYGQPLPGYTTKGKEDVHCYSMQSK
inactive: [1] 0.176 | filanesib -0.272 | idasanutlin 0.535 | [2] -0.103 | lapatinib 0.085 | pictilisib -0.085 | [4] -0.097 | crizotinib -0.176 | [5] -0.063 | [6] -0.149 | duvelisib 0.068 | gandotinib -0.545 | tozasertib -0.092 | [7] 0.027 | doramapimod -0.243
active: zotarolimus -1.02

LRFN1 (UniProt Q9P244)
Chain of UniProt Q9P244 (Q9P244 whole entry, looked up): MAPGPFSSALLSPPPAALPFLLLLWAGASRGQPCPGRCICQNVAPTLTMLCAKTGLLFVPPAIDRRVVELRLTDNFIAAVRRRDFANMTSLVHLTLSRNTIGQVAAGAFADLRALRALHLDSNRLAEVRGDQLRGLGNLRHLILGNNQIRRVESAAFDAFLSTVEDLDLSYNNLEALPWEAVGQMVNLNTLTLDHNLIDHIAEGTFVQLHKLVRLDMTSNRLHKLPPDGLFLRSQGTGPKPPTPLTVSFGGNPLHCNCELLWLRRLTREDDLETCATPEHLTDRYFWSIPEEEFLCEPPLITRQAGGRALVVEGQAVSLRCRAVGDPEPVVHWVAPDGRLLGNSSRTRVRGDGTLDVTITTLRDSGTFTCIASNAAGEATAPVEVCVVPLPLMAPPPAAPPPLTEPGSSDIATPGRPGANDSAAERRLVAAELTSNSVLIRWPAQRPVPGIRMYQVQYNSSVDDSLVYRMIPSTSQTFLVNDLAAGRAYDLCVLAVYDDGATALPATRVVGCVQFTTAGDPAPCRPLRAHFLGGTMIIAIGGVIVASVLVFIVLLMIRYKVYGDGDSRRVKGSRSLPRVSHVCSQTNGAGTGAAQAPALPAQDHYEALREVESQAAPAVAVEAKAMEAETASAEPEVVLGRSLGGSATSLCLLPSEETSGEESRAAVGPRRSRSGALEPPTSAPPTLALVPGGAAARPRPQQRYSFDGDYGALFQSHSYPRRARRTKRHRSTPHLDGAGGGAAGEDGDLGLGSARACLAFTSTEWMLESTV
inactive: [1] -0.054 | filanesib 0.151 | zotarolimus 0.031 | [2] 0.025 | lapatinib -0.048 | [4] 0.108 | crizotinib -0.006 | [5] -0.15 | [6] -0.198 | duvelisib 0.038 | tozasertib -0.042 | [7] 0.009 | doramapimod -0.09 | ispinesib 0.102

MBLAC1 (UniProt A4D2B0)
Chain of UniProt A4D2B0 (A4D2B0 whole entry, looked up): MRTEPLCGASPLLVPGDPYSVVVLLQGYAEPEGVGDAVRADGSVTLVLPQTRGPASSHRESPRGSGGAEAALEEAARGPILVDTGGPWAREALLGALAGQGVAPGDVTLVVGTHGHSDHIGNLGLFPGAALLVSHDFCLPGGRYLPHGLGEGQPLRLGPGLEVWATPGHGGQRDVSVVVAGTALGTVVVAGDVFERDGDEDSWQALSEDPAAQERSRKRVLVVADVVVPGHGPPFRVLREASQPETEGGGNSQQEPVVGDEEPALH
inactive: [1] 0.11 | zotarolimus 0.008 | idasanutlin 0.056 | alisertib -0.161 | [2] -0.064 | [3] 0.086 | lapatinib 0.01 | pictilisib 0.043 | crizotinib 0.038 | [6] -0.007 | duvelisib 0.019 | gandotinib -0.056 | [7] -0.017 | doramapimod 0.169 | ispinesib -0.142

KIF3B (UniProt O15066)
inactive: [1] -0.071 | filanesib 0.04 | zotarolimus 0.027 | idasanutlin -0.252 | alisertib -0.071 | [2] 0.164 | [3] 0.04 | lapatinib 0.035 | pictilisib -0.161 | [4] -0.004 | crizotinib -0.018 | [5] 0.054 | [6] 0.03 | duvelisib 0.05 | gandotinib -0.199 | tozasertib -0.051 | [7] -0.023 | doramapimod 0.076 | ispinesib 0.04

MCM10 (UniProt Q7L590)
inactive: [1] 0.303 | filanesib -0.192 | alisertib -0.097 | [2] -0.103 | gefitinib -0.014 | [3] 0.1 | lapatinib 0.204 | pictilisib -0.118 | [4] -0.171 | crizotinib -0.015 | [5] -0.102 | gandotinib 0.092 | tozasertib 0.144 | doramapimod -0.01

MGRN1 isoform 2 (UniProt O60291)
Chain of UniProt O60291 (O60291 whole entry, looked up): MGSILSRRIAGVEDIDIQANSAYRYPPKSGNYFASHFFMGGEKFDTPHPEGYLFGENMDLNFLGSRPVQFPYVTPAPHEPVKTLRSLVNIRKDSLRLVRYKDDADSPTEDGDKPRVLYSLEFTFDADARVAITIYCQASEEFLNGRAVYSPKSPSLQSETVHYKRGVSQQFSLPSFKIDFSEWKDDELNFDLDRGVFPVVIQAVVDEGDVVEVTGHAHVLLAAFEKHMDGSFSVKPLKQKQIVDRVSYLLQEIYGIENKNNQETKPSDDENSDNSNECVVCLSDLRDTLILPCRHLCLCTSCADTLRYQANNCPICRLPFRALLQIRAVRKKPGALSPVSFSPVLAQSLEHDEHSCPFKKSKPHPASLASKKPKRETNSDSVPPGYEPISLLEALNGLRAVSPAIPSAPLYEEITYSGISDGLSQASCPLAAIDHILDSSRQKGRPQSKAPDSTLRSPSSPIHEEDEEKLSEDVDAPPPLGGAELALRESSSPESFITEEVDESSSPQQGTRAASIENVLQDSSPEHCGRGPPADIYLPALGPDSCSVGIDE
inactive: [1] -0.015 | zotarolimus -0.017 | idasanutlin -0.108 | [2] 0.069 | lapatinib -0.238 | pictilisib -0.004 | crizotinib -0.015 | [6] 0.225 | gandotinib 0.06 | tozasertib -0.136 | doramapimod 0.012 | ispinesib -0.225

ITM2B (UniProt Q9Y287)
Chain of UniProt Q9Y287 (Q9Y287 whole entry, looked up): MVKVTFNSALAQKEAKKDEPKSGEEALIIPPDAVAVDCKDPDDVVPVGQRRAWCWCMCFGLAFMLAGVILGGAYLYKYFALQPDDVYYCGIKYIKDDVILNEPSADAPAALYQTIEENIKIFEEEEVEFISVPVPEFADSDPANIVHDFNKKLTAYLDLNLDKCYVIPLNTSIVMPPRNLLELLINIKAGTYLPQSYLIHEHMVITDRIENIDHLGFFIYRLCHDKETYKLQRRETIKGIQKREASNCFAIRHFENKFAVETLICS
inactive: [1] -0.109 | filanesib 0.092 | zotarolimus -0.042 | idasanutlin -0.03 | alisertib 0.083 | [2] -0.037 | gefitinib -0.047 | [3] 0.138 | lapatinib -0.116 | [4] 0.065 | crizotinib -0.193 | [5] -0.032 | [6] 0.038 | duvelisib -0.15 | tozasertib 0.033 | [7] -0.032 | doramapimod 0.043 | ispinesib 0.131

MELK (UniProt Q14680)
active: [2] -3.59
inactive: [1] 0.072 | filanesib -0.116 | zotarolimus -0.019 | idasanutlin 0.061 | gefitinib 0.253 | lapatinib -0.006 | pictilisib -0.079 | [4] 0.109 | crizotinib -0.128 | [5] -0.099 | [6] 0.054 | duvelisib -0.063 | gandotinib -0.046 | tozasertib -0.087 | [7] -0.047 | doramapimod -0.011

INTS5 (UniProt Q6P9B9)
inactive: [1] -0.02 | filanesib -0.055 | idasanutlin 0.045 | alisertib -0.019 | [2] -0.111 | gefitinib -0.017 | [3] -0.004 | lapatinib 0.13 | [4] 0.029 | crizotinib -0.013 | [5] 0.058 | duvelisib 0.047 | tozasertib 0.076 | [7] 0.008 | doramapimod 0.006 | ispinesib 0.025

IL27RA (UniProt Q6UWB1)
active: [5] 0.539
inactive: [1] -0.02 | filanesib 0.065 | zotarolimus -0.11 | idasanutlin 0.113 | alisertib -0.29 | [2] 0.047 | gefitinib -0.169 | [3] 0.207 | lapatinib 0.043 | [4] -0.031 | crizotinib 0.029 | [6] -0.121 | duvelisib 0.244 | tozasertib -0.039 | [7] -0.109 | doramapimod 0.211 | ispinesib 0.043

ILRUN (UniProt Q9H6K1)
inactive: [1] -0.051 | filanesib -0.016 | zotarolimus 0.042 | idasanutlin -0.101 | alisertib -0.03 | [2] -0.002 | gefitinib 0.048 | [3] 0.09 | lapatinib 0.08 | [4] -0.033 | crizotinib 0.115 | [5] 0.028 | [6] -0.038 | duvelisib 0.021 | tozasertib -0.087 | [7] 0.029 | doramapimod 0.005 | ispinesib 0.032

LUM (UniProt P51884)
inactive: [1] -0.151 | filanesib 0.169 | zotarolimus 0 | idasanutlin -0.023 | [2] -0.216 | gefitinib 0.087 | lapatinib 0.067 | [4] -0.011 | crizotinib 0.352 | [5] -0.146 | [6] 0.217 | duvelisib 0.021 | tozasertib -0.182 | [7] -0.135 | doramapimod 0.168 | ispinesib -0.007

MED12 isoform 2 (UniProt Q93074)
Chain of UniProt Q93074 (Q93074 whole entry, looked up): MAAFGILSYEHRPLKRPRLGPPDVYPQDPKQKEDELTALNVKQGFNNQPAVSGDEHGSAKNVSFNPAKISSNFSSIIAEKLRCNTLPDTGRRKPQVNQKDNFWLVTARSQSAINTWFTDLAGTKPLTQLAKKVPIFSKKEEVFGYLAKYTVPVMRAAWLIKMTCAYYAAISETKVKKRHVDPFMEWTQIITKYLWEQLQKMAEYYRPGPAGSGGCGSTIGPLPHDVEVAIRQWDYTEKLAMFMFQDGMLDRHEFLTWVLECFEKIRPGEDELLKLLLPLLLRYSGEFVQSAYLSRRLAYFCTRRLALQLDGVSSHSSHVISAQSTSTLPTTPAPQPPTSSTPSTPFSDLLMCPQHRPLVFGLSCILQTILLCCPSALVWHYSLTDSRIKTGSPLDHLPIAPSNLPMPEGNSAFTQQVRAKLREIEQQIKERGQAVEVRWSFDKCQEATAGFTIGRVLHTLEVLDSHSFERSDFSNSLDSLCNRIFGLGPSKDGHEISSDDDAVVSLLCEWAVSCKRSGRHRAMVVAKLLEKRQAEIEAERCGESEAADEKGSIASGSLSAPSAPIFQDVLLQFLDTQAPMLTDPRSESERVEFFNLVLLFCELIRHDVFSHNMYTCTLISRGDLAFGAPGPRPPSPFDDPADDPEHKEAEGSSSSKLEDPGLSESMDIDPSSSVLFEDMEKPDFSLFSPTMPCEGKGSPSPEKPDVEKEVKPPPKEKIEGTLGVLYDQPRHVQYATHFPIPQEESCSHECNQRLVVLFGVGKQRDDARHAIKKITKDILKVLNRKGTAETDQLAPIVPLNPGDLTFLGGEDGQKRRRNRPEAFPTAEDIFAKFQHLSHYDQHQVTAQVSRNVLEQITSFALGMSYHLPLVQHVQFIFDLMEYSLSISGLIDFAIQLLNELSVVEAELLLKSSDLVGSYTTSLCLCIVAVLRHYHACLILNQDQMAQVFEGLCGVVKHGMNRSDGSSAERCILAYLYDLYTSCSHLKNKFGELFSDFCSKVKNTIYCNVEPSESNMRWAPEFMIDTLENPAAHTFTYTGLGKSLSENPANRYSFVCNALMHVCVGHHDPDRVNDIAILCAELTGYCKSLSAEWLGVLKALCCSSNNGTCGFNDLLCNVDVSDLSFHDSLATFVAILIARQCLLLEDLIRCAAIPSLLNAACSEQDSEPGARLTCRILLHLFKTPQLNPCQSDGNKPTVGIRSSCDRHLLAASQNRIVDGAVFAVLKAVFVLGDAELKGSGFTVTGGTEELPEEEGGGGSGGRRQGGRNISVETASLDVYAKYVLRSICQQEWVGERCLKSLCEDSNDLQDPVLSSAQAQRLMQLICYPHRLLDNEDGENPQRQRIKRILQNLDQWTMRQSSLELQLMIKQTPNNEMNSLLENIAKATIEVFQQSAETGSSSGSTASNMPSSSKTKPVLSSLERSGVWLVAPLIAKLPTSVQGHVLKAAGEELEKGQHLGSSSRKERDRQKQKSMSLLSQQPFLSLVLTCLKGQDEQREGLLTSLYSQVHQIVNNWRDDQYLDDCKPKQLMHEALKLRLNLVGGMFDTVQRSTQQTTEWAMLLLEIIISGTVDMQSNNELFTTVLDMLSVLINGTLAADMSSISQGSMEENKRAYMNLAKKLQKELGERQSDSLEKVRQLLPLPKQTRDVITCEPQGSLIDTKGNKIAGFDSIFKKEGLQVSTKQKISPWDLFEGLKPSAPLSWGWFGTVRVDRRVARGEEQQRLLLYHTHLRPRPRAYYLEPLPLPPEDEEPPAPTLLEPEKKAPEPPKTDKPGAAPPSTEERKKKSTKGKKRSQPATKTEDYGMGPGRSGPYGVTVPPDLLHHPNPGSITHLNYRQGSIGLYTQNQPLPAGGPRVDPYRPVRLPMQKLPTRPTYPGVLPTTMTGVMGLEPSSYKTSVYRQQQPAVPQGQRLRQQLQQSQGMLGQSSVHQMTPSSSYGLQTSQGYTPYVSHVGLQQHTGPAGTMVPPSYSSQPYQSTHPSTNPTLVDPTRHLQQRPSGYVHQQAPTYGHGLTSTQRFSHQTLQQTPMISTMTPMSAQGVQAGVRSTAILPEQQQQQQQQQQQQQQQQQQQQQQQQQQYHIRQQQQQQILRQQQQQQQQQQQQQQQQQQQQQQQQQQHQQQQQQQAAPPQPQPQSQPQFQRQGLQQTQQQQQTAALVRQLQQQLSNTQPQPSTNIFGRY
inactive: [1] 0.093 | filanesib 0.256 | idasanutlin 0.103 | alisertib 0.214 | [2] -0.09 | gefitinib 0.024 | [3] 0.007 | lapatinib 0.028 | pictilisib -0.113 | [4] -0.088 | crizotinib -0.088 | [5] 0.207 | duvelisib 0.068 | gandotinib -0.009 | tozasertib 0.012 | [7] 0.048 | doramapimod 0.095 | ispinesib -0.117

From the supplement of paper PMC10849652
